ChEMBL document CHEMBL1157539, “Thousands of chemical starting points for antimalarial lead identification” (Nature, 2010)

Tests used:
Type in all cases: functional
[1] = test system: Plasmodium falciparum; assay: GSK_TCMDC: Inhibition of Plasmodium falciparum 3D7 in whole red blood cells, using parasite LDH activity as an index of growth. Test compounds present at 2uM
[2] = test system: Plasmodium falciparum; assay: GSK_TCMDC: Inhibition of Plasmodium falciparum Dd2 in whole red blood cells, using parasite LDH activity as an index of growth. Test compounds present at 2uM
[3] = test system: HepG2; assay: GSK_TCMDC: Percent inhibition of human HepG2 cell line. Test compounds present at 10uM.

CCN1CCC(N(Cc2ccc(-c3ccc(C(F)(F)F)cc3)cc2)C(=O)Cn2c(CCc3cccc(F)c3F)cc(=O)c3cn(C)nc32)CC1.O=C(O)C(O)C(O)C(=O)O
Inhibition [1]: 95%
Inhibition [2]: 87%
Inhibition [3]: 27%

Fc1ccc2[nH]c(-c3cccc(-c4cccc(CNCCc5ccncc5)c4)c3)nc2c1.O=C(O)C(F)(F)F
Inhibition [1]: 100%
Inhibition [2]: 88%
Inhibition [3]: 22%

COc1cc2nc(NCCc3ccccc3)nc(NCc3cc(C)no3)c2cc1OC
Inhibition [1]: 99%
Inhibition [2]: 100%
Inhibition [3]: 5%

Cc1ccc(O)cc1Nc1ccnc2cc(-c3ccccc3)ccc12.Cl
Inhibition [1]: 100%
Inhibition [2]: 99%
Inhibition [3]: 45%

Cc1ccccc1C1CCN(C2CCC(NC(=O)c3ccc4c(c3)-c3nocc3C(C)O4)CC2)CC1 (stereo not given)
Inhibition [1]: 88%
Inhibition [2]: 37%
Inhibition [3]: 68%

Cc1ccc(CNC(=O)[C@H](CCCN)Nc2cc(C)nc(NCC3CCCCC3)n2)cc1.O=C(O)C(F)(F)F
Inhibition [1]: 90%
Inhibition [2]: 0%
Inhibition [3]: 1%

Cc1ccnc(NC(=O)c2cc(-c3cccc([N+](=O)[O-])c3)nc3onc(C)c23)c1
Inhibition [1]: 91%
Inhibition [2]: 44%
Inhibition [3]: 5%

CN1CCN(c2nsc3ccc(-c4ccc(NC(=O)Nc5ccccc5)cc4)cc23)CC1.O=C(O)C(F)(F)F
Inhibition [1]: 100%
Inhibition [2]: 98%
Inhibition [3]: 38%

COc1ccc(NC(=O)[C@H](CC(C)C)Nc2cc(C)nc(NCCOc3ccccc3)n2)cc1.O=C(O)C(F)(F)F
Inhibition [1]: 100%
Inhibition [2]: 65%
Inhibition [3]: 0%

COc1cc(F)c2ncc(Cl)c(CCN3CCC(NCc4ccc5c(n4)NC(=O)CS5)CC3)c2c1.Cl
Inhibition [1]: 99%
Inhibition [2]: 41%
Inhibition [3]: 18%
